Assay results from ChEMBL document CHEMBL3988442, “University of Dundee, Small-Polar-MMV Screening Library” (2021).
Screen size: about 38,000 compounds; about 1,200 (3.2%) showed an effect of 50% or more. The median lay at about -58%. This is one part of a sample in which strong results are shown more often than they occur.

system: Plasmodium falciparum; experiment: Calibr Malaria Delayed Death Assay SOP; assay type: functional, organism-based; set-up: scale not given: in the data most compounds retested in dose-response had high values; conditions: concentration 4.99e-06 (unit not given; other assays of the set use mol/L)

Row | Structure (SMILES) | Percent Effect
1 | Cc1sc2nc(CCN)nc(N3CCS(=O)(=O)CC3)c2c1C | -119.4%
2 | O=C(CN1C=Nc2ccccc2S1(=O)=O)NCc1ccccc1F | -61.62%
3 | COc1cc(CNC(C)Cn2cccn2)cc(OC)c1OC.Cl (stereo not drawn) | -15.53%
4 | c1ccc(-c2nc(CNC3CCc4ncnn4C3)no2)cc1 (stereo not drawn) | -138.7%
5 | CC(C)(C)OC(=O)NC1CCCN(Cc2cccc(O)c2)C1 (stereo not drawn) | 51.54%
6 | O=C(O)C(F)(F)F.O=S(=O)(c1cccs1)N1Cc2nc(CN3CCCCC3)oc2C1 | -52.21%
7 | CO[C@H]1CC[C@H]2[C@H]1OCCN2C(=O)c1nn(C)c2ccccc12 | -87.32%
8 | Cc1ncc2c(n1)CN(Cc1nc3ccccc3o1)CC2 | -59.98%
9 | COc1ccc(S(=O)(=O)NCC(c2cccn2C)N(C)C)cc1F (stereo not drawn) | -0.0752%
10 | O=C(O)C(F)(F)F.O=S(=O)(c1cccs1)N1Cc2nc(CN3CCCC3)oc2C1 | -93.44%
11 | CC(NC(=O)N1CCCCCC1)c1ccc(S(N)(=O)=O)cc1 (stereo not drawn) | -106.8%
12 | CC(CNC1CCN(c2ccccn2)CC1)Oc1ccc(F)cc1 (stereo not drawn) | 47.69%
13 | CCc1ccc(CN(CCN(C)C)Cc2ccc(C)s2)nc1 | 91.79%
14 | Nc1cc(-c2ccc(C(=O)O)cc2O)c2cc[nH]c2n1 | -36.07%
15 | Cc1ccc(C)c(S(=O)(=O)NC(=O)c2cccc3c2OCCO3)c1 | -117.7%
16 | Cc1nc(CN2CCCC(NCCOc3ccccc3)C2)no1 (stereo not drawn) | -60.44%
17 | COc1cccc(CN2CC[C@H]3[C@@H](C2)[C@H](c2ccsc2)CN3C(C)=O)c1 | 52.59%
18 | CCOC1CC2(CCN(CCO)CC2)c2ccc(C)cc21 (stereo not drawn) | 16.18%
19 | O=C(O)C(F)(F)F.O=C(O)C(F)(F)F.c1cnc(N2CCC3(CCN(CC4CCOCC4)CC3)C2)nc1 | -33.73%
20 | Cc1cc(F)ccc1-n1cc(O)c(C(N)=O)n1 | -184.1%

Row | Structure (SMILES) | Percent Effect
21 | O=C(O)C(F)(F)F.O=C(c1ccco1)N1CCOCC2(CCN(C3CCOCC3)C2)C1 (stereo not drawn) | -3.89%
22 | CC(=O)N1CCC2(CC1)C(=O)N(c1cccnc1)c1ccc(F)cc12 | -45.42%
23 | CN(Cc1ccco1)C[C@H]1OC[C@@H]2CCN(Cc3ccsc3)C[C@@H]21.O=C(O)C(F)(F)F.O=C(O)C(F)(F)F | 65.82%
24 | CCC(NCc1ccccc1)c1ccccc1OCC(=O)NC (stereo not drawn) | 63.6%
25 | CC1CN(C(=O)NCCc2nc(C(C)C)no2)CCO1 (stereo not drawn) | -93.77%
26 | CC(COc1ccccc1)NCc1cn2ccccc2n1 (stereo not drawn) | -27.04%
27 | CCN(CC)S(=O)(=O)CC(=O)N1CCc2ccc(F)cc21 | -118.6%
28 | NC(=O)CCC1CCCN(c2ccc3ccc(F)cc3n2)C1 (stereo not drawn) | -163.3%
29 | O=C(CNC(=O)C1CC1)Nc1c(F)cccc1Oc1ccccc1 | -53.44%
30 | CN1CCO[C@@H]2CN(S(=O)(=O)c3cccnc3)C[C@@H]2C1.O=C(O)C(F)(F)F.O=C(O)C(F)(F)F | -85.76%
31 | O=C(c1cccs1)N1CC[C@H](O)[C@@H]1Cc1ccccc1 | -5.522%
32 | CC(=O)NC[C@@H]1C=C(C)[C@H](CC(=O)NCCN(C)C)C[C@H]1C(C)C | -26.76%
33 | O=C1NCCCC12CCN(S(=O)(=O)N1CCOCC1)C2 (stereo not drawn) | -32.12%
34 | c1ccc(OCCCNCc2cccs2)nc1 | 17.97%
35 | CN(C)CC1(O)CCN(C(=O)c2cnc(-c3ccccn3)nc2)C1 (stereo not drawn) | -83.84%
36 | COc1ccc(CCN2CCCC(CN(C)Cc3ccc(C)o3)C2)cc1 (stereo not drawn) | -48.89%
37 | CN(CCOCC1CC1)C(=O)Nc1ccc([S+](C)[O-])cc1 (stereo not drawn) | -126.1%
38 | O=C(c1cc(Cl)ccc1OC1CCN(C2CCCC2)CC1)N1CC(O)C1 | -105.7%
39 | CN(Cc1cccnc1)Cc1cn2c(n1)CN(C1CCOC1)CC2.O=C(O)C(F)(F)F.O=C(O)C(F)(F)F.O=C(O)C(F)(F)F (stereo not drawn) | -34.3%
40 | CCOCC1CN(C(=O)c2cnccn2)Cc2cnn(CC3CC3)c21.O=C(O)C(F)(F)F (stereo not drawn) | -137.9%

Row | Structure (SMILES) | Percent Effect
41 | Cc1ccc(C(C)NCc2cn(CCC(N)=O)c3ccccc23)cc1C (stereo not drawn) | 82.29%
42 | CN(C)C1CCN(c2cc(-c3ccccc3)nc3ccnn23)C1 (stereo not drawn) | 51.07%
43 | CC(C)n1cnnc1CCNCc1cn(CCC(N)=O)c2ccccc12 | -17.79%
44 | COc1ccc(F)c(CN2CCCC(O)(CNCC(C)(C)C)C2=O)c1 (stereo not drawn) | 48.73%
45 | COCC(=O)N1Cc2ccnn2CC(COCCN(C)C)C1.O=C(O)C(F)(F)F.O=C(O)C(F)(F)F (stereo not drawn) | -13.35%
46 | Cc1ccccc1N1CCN(C(=O)CC(C)C)CC1 | -106.5%
47 | CCN(CC)CCn1cnc(-c2ccccc2)c1-c1ncc[nH]1 | -50.85%
48 | CN(C)c1nc(N)nc(CN2CCCC2c2cccs2)n1 (stereo not drawn) | 52.44%
49 | CS(=O)(=O)CCCNC(=O)NC1CC(c2cccc(Cl)c2)C1 (stereo not drawn) | -17.33%
50 | CCNc1ccnc(N2Cc3cnc(CC(C)C)nc3C2)n1 | 74.44%
51 | CC(C)C(NC(=O)NCCNc1ccccn1)c1cccs1 (stereo not drawn) | 11.18%
52 | Cc1cc(N2CCC(NCCOc3ccccc3)CC2)nc(C)n1 | 74.5%
53 | CC(C)(C)OC(=O)N1CCN(S(C)(=O)=O)C2(CCCCC2)C1 | -78.85%
54 | CN(Cc1noc(C2CC2)n1)CC1CCN(CCO)CC1 | -111.1%
55 | CCN1CCn2c(C)cnc2C12CCN(C(=O)Cc1ccccc1)CC2.O=C(O)C(F)(F)F.O=C(O)C(F)(F)F | -58.2%
56 | CCNC(=O)[C@@H]1C[C@H](N)CN1c1cc(CC)nc(N(C)C)n1 | -75.2%
57 | Cc1nc2ccccc2nc1CN1CCCC1Cn1cccn1 (stereo not drawn) | 67.78%
58 | CC(C)CC(=O)N1CCC2(CC1)OC(C(N)=O)Cn1ccnc12.O=C(O)C(F)(F)F (stereo not drawn) | -41.43%
